For 69 sequences, z-score results are on record in PubChem BioAssay AID1508600 (Functional Genomics Laboratory (NCATS/FGL), 2020).

Out of some 53,000 sequences screened, about 3,700 (7%) were called active. Many of the other results were omitted from the sample, so actives are more common in it than they were. Values without a mark were called inactive.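 Rule for the calls: active = gene knockdowns whose robust z-score for IL-1 alpha signal is at least 2 or at most -2, so actives lie on both sides; inactive = the rest.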

The assay can be described thus: Components of the Cytosolic LPS Sensing Pathway: Gene Identification via Genome-wide siRNA Screen.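 Note: robust z of the log signal after scaling to non-targeting control siRNA wells of the plate.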 The note with it: RAW264.7 macrophages, IL-1a HTRF, actives lie on both sides, screened at 100 nM (by protocol), cells primed 5 h with Pam3CSK4 first. The procedure, abridged: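 Read-out: IL-1a HTRF on supernatant, divided by plate negative-control median ×100, log-transformed and converted to robust z-score. Cells were RAW264.7 given 100 nM siRNA, Pam3CSK4-primed 5 hours, then LipidA-transfected 24 hour.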
For orientation: TR-FRET usually uses a lanthanide donor and a delayed reading to cut background.
For GGGAGGUGUCUUUACGUCUTT against Neto1, the z-score was -0.773. Take CCGAAUAUCGAGUUCCCAATT against Ceacam20: the z-score is -0.0196. In the case of GGGAGCUAUUUAUCCUAUUTT against Zc4h2 it was 0.214. For the sequence GGAACAAGGAAGUUACAGGTT against Olfr30, the z-score was -1.06. The same measure for GUGAUGUGGCCAUGUCAAUTT against Olfr641: -2.61 (active); for CCUUGGAGAGAGAAGACAUTT against Rpp38: 0.292. Turning to CCAGCAAGUAAAACAAGCUTT against Olfr803, the z-score is 0.998. As to CCUGGUAUCCAAGAGGAAGTT against Myt1, the z-score was 2.52 (active). Regarding GGUAUUAAGUUCCUGUAAUTT against Ahcyl2, the z-score was -1.62. In the case of GGGAAAAGAUUCAGCUAGATT against Ntn4 it was -1.16. For the sequence CCCUUUAGCUUCCUAAUGUTT against Rhag, the z-score is 0.11. On to GCAUGGUAUCAGGUACAUATT against Med9, for which the z-score was 2.2 (active). Turning to GGUAAACAGAAUAGAAUCCTT against Lcmt1, the z-score is 0.622.

In the case of GCCAAGCCAUCUCAUUAAATT against Wdr18, the z-score was -0.724. Regarding GGCUCCAAAUCAAACUCUATT against Eif4e3, the z-score is 2.19 (active). On to GGCAAAAUAAAGCUUAAGGTT against Robo3, for which the z-score was -0.517.

On to GGAACUUCCCUAUAGUGAATT against Hdac3, for which the z-score was -1.52. With CCAGCUAUACGAAGACUUCTT against Hdhd3, the z-score is 0.0525. As to GGUCUUAUGUAAGUGGUAUTT against Ociad1, the z-score is -2.03 (active). Regarding GCCAUCGCUAACUUACGGATT against Gdpd5, the z-score was -1.81. For the sequence GGACUGUUUGGAUUGCAUATT against Dock7, the z-score is 0.891. As to GGACACAGGACUCUACACCTT against Psg16, the z-score was 0.293. Consider GGUACACUACAUGACUCAUTT against Sall4, for which the z-score is 2.35 (active). Turning to GGUGUAUCUGUUCUGUUAATT against Impg1, the z-score is -0.559. Turning to GGGAUUUCUGGAGAAAAUGTT against Csta2, the z-score is -0.872. As for CCAGUUCUUAACAUUGUGUTT against Syap1, the z-score is -1.13. In the case of GGAACUCCUGGAGCAGAACTT against Tbc1d10b, the z-score is -2.52 (active). As to “GGUAACUAUGAAGAGAUCATT against Neu2”, the z-score was 0.312. Consider GGAUAUGGUUAAAGCCAAATT against Zg16, for which the z-score was -0.172. In the case of GGAUUUAAGUGCCCGGUAUTT against Znrf2 it was 1.34; in that of GGAAGAGAUUUCUAAACUUTT against Mcoln2, -1.93; in that of GCUUGCUGACCUGAAGUGATT against Krt17, 0.262. On to CCAGAUUAUCCGUUUAAACTT against Ube2e2, for which the z-score was 0.242. On to GCAACAAUGAGAGACCACATT against Htr5a, for which the z-score is 3.27 (active).

GGGCCUCCUGUAAACAUCCTT against D630039A03Rik: the z-score was 0.884. For the sequence GGAACACUUUAAGACCAAATT against Fmnl1, the z-score is 0.482. GGUAUAGCUACCAUUUUUCTT against Ggct: the z-score was -1.05. With GGAUAGAGUUAAUGAAAAGTT against Poc5, the z-score was 0.827. Take GGACCUUCCUACGAGAAAATT against Tm2d2: the z-score was 0.0894. On to GCUCACAGCAGCAUUUUACTT against 1700034H15Rik, for which the z-score was -2.48 (active). Regarding GGGUACCUGUCCAAGGUCATT against Mfn2, the z-score is 0.849. For GGACUCUGAAGAGGAAAAGTT against Pds5b, the z-score was -0.266. “CCACAUGAGUGGACCUACGTT against Arid3c”: the z-score was -1.33. Take GGAUUUCUUUGUCAGUACUTT against Il22ra2: the z-score was 0.791.

GCACAAUGGUGUUAAGUCATT against Ado: the z-score was 2.3 (active).

Regarding GGACACUAUCCGUGCAUCUTT against Tsg101, the z-score was -1.13. As to GGAGCUGUAUGACCAUGCCTT against Rab25, the z-score is -2.03 (active). As for GGUUUCAUGAAAGAGGAGCTT against Cbs, the z-score was -0.926. On to GCUCAAAACAAUCCACGCCTT against 1700006J14Rik, for which the z-score was -0.47. In the case of CGCAAUGUAUGAUUCAAUGTT against Mogat1, the z-score is 1.76. For the sequence GGUCCUUAACCGCUAUGCATT against Esrp2, the z-score is 0.294.

As to GGAACUGCUCAUAAAAACATT against Evi2b, the z-score was 0.0355. For the sequence GGAAAUAGAUUUUCAGCUCTT against Dnase2b, the z-score was 0.138. For the sequence CCAUCAUUGCUCGUAUUGGTT against Olfr656, the z-score is -2.9 (active).

With GGUGAUUGACAGAUUCUGATT against Nr4a1, the z-score was -0.613. Regarding GCUAAGGUCUUACUCCUGGTT against Cdca4, the z-score is 1.13. With GGACCUUCUUCAAGAAAGUTT against Olfr430, the z-score was 0.0987. CCAUUAUCCUGGUGUGUAUTT against Olfr1362: the z-score is -0.0735. Take GCUGUGGUACAACCACAUUTT against Lrrc8a: the z-score was -0.244. Take CGUGAUCCCACAGAUGUAGTT against Csrp3: the z-score is -0.649. For the sequence GGUCCCAGCAUGUUUACGUTT against Slc2a12, the z-score was 3.04 (active). In the case of GGUGAGAUGGUUCAACAUGTT against Olfr77, the z-score is 1.7. Consider UUGGCUGCAUUAUCAUGAGTT against Olfr311, for which the z-score is -0.419. For the sequence GCUGCACGCACUGAUCAAGTT against Tjap1, the z-score was 1.02. GGCAGAAAUUUGGAUACCATT against Plekha4: the z-score is 2.1 (active). For the sequence CCUAAUCUAGAGCAACACATT against Ankrd34c, the z-score was -1.67. For CCAGCCAUAUCAACCGUAUTT against Lzts3, the z-score was 0.084.

Turning to CCGUCAAAACAUUACCAUUTT against Hmcn2, the z-score was -0.363.

Regarding GCCUGCUUUGGAAAAAUCATT against Akr1c12, the z-score is 0.209.
